Experimental data reported in ChEMBL document CHEMBL3988442, “University of Dundee, Small-Polar-MMV Screening Library” (2021).
Out of some 48,000 compounds screened, about 13,000 (27%) showed an effect of 50% or more. The list shows a part of the results.

tested on: Wolbachia pipientis; test: Anti-Wolbachia Cell-Based Screen; type: functional; parameters: scale not given: in the data most compounds retested in dose-response had high values; settings: 5 µM

| SMILES | Percent Effect |
| --- | --- |
| O=C(CN1CCCC(CO)C1)NCCOc1cccc(Cl)c1 (configuration not stated) | 0.8563% |
| CNc1cncc(C2CCCN2Cc2cccc(C)n2)n1 (configuration not stated) | 107% |
| CCN1Cc2c(C(=O)NCC3CC3)ncn2-c2ccccc2S1(=O)=O | 19.38% |
| CNc1cc(CCNC(=O)C2CCCC2)nc(-c2ccccn2)n1 | 117% |
| CC(Cn1cccn1)NC(=O)Nc1ccc(F)cc1 (configuration not stated) | 5.847% |
| CN(Cc1cnn(C)c1)S(=O)(=O)N1CCCCC1 | -3.727% |
| Cn1ncc2c1C(COCC1CC1)CN(S(C)(=O)=O)C2 (configuration not stated) | 3.209% |
| O=C(C1CCCCC1)N1CCCC2(CCN(c3cnccn3)CC2)C1.O=C(O)C(F)(F)F | 1.174% |
| CN(CC(F)(F)F)C(=O)CNC(=O)Cc1ccccc1O | -0.134% |
| Cc1cncc(C(=O)N2CCc3ncc(Cn4cccn4)n3CC2)c1 | 88.89% |
| CC(C)CN(Cc1nnc(-c2ccco2)o1)CC(C)C | -6.92% |
| CCc1n[nH]c(C2CN(CCCOc3cccc(C)c3)CCO2)n1 (configuration not stated) | 13.14% |
| CCN(CC)CCNC(=O)c1cnc(-c2ccccc2)nc1 | 14.16% |
| O=C1CCCCCN1CCc1nc(-c2cccnn2)no1 | 101.6% |
| O=C(O)c1ccnc(-c2ccnc(NCCc3cscn3)n2)c1 | 6.299% |
| O=C(NCc1ccccn1)N1CC=C(c2ccccc2)CC1 | 32.63% |
| CN(Cc1ccc(-n2cccn2)cc1)Cc1cnc(N(C)C)nc1 | -6.821% |
| O=C1NC2(Cc3ccccc31)CN(CC1CCNCC1)C2 | 115.6% |
| Cc1cc(C)nc(N2CCC(NCCSc3nnnn3C)CC2)n1 | -14.51% |
| COc1cccc(S(=O)(=O)NC2CNC(=O)C2)c1 (configuration not stated) | 1.379% |
| O=C(c1cc(C2CC2)on1)N1CCCC(n2cncn2)C1 (configuration not stated) | 7.01% |
| CCCc1n[nH]c(=O)n1[C@@H](CC)c1ccccc1 | 92.4% |
| O=C1C(N2CCN(c3ccc(O)cc3)CC2)CCN1C1CCOCC1 (configuration not stated) | -11.86% |

| SMILES | Percent Effect |
| --- | --- |
| O=C(CCNc1ncccn1)NCCc1ccc(Cl)s1 | 4.707% |
| Cc1ccc(OCCNC(=O)C(C)n2cncn2)cc1 (configuration not stated) | -5.656% |
| CCn1ncc2c1C(COCC1CC1)N(Cc1cnn(C)c1)CC2.O=C(O)C(F)(F)F.O=C(O)C(F)(F)F.O=C(O)C(F)(F)F (configuration not stated) | -14.36% |
| Cc1ccc(C(=O)NS(=O)(=O)c2ccc3c(c2)OCCCO3)o1 | -8.261% |
| CC(=O)N1CCc2nc(N3CCCC3)nc(C)c2C1 | 96.78% |
| CN1CCN(Cc2c(-c3ccco3)[nH]c3ncccc23)CC1 | 119.4% |
| CCc1c(C)sc(NC(=O)CN2CCOCC2)c1C(=O)OC | 123.3% |
| Cc1nc2c(c(C)c1CC(=O)NCc1ccccc1F)c(=O)[nH]n2C | 107.2% |
| COC1CN(C(=O)CC2CCCC2)CCC(=O)N(C)c2ccccc21 (configuration not stated) | 101.3% |
| CN(C)CCN1CCN(Cc2cccc(C#N)c2)Cc2cccnc21.O=C(O)C(F)(F)F.O=C(O)C(F)(F)F.O=C(O)C(F)(F)F | 101.9% |
| CC(C)(O)CCc1cccc(C(=O)NCC2COCCO2)c1 (configuration not stated) | 5.622% |
| CS(=O)(=O)N1CCO[C@@H]2CN(Cc3ccc(F)cc3)CC[C@@H]2C1.O=C(O)C(F)(F)F | -0.3298% |
| C/C=C(\C)CN1C[C@H](NC(=O)CCOC)[C@@H](c2ccc(C)o2)C1 | 82.28% |
| CCNC(=O)N1CCC(NC(=O)NCCCc2cccc(F)c2)C1 (configuration not stated) | -2.549% |
| CCn1cc(-c2nn3c(C(C)C)nnc3s2)c(C)n1 | 106.3% |
| Cc1cc(C(=O)NCc2ccc(F)cc2)c2c(C3CCNC3)noc2n1 (configuration not stated) | 105.3% |
| CN(C)CCN(Cc1ccc(Cl)cc1)C(=O)c1cnccn1 | -5.634% |
| CS(=O)(=O)N1CCCCCC1C1CCN(Cc2nc(C3CC3)no2)CC1 (configuration not stated) | -7.435% |
| CSc1ccc(C(=O)N2CCOCC2c2c(C)nn(C)c2C)o1 (configuration not stated) | 94.08% |
| Cc1ncoc1C(=O)N1C[C@@H]2COC[C@]2(c2nnc(C3CC3)o2)C1 | 19.81% |
| O=C(Cn1ccc2ccccc21)N1CCC(Oc2ncccc2Br)CC1 | 10.7% |
| Cc1cnn(C2CCCN(C(=O)c3c(C)oc4nc[nH]c(=O)c34)C2)c1 (configuration not stated) | -0.5439% |
| CC(C)(C)C(=O)N[C@H]1C[C@@H](Cc2cc(CN3CCOCC3)on2)C1(C)C | -2.41% |

| SMILES | Percent Effect |
| --- | --- |
| CN(Cc1ccncc1)C(=O)c1ccc(F)c(NS(C)(=O)=O)c1 | 4.431% |
| COc1c(C2CCCN2Cc2cc(C)no2)c(C)nn1C (configuration not stated) | -10.58% |
| Cc1cccc(C(=O)N2CCN(CCOC(C)C)CC2)n1 | 2.598% |
| C[C@@H]1CN(C(=O)Nc2cccc(OC(F)F)c2)CC(C(N)=O)O1 (some centres not stated) | -8.405% |
| Cc1ccc(-n2nnc(CC(=O)N3CCSCC3)c2C)cc1 | 7.911% |
| COc1ncccc1CNCc1c(C)nn(C)c1N1CCOCC1 | 134% |
| O=C(c1cncs1)N1CCOCC(Cc2ccccn2)C1 (configuration not stated) | 121.8% |
| COCC(=O)N1C[C@H]2CN(Cc3csc(C)n3)C(=O)[C@H]2C1.O=C(O)C(F)(F)F | -18.32% |
| c1ccc(N2CCC(c3ccncc3)CC2)cc1 | 167% |
| CC(C(=O)N1CCCN(Cc2ccc(C#N)cc2)CC1)n1ccnc1 (configuration not stated) | -13.4% |
| CNC(=O)[C@@H]1C[C@@H](NC(=O)CCCc2cccs2)CN1C1CCOCC1 | -14.74% |
| CCC(NC(=O)c1cnc(N(C)C)nc1C)c1ccncc1 (configuration not stated) | -21.92% |
| Cc1ccc(C(=O)NS(=O)(=O)c2ccccc2C)c(=O)[nH]1 | -8.925% |
| Cn1cnnc1CNC(=O)Nc1ccc(OC2CCC2)c(F)c1 | 19.99% |
| c1ccc(C2CCCN(c3cncc(-n4cccn4)n3)CC2)cc1 (configuration not stated) | 13.07% |
| O=C(O)c1cccnc1CN1CCOc2ccccc2C1 | -4.779% |
| CC(=O)NCCC(=O)NC1(c2ccc(Cl)c(Cl)c2)CC1 | 3.477% |
| CCc1nnc2n1CCN(CC(=O)Nc1cc(C)on1)C2 | -12.71% |
| Cc1cccc(C(=O)N2CCc3c(COCC4CC4)cncc3C2)n1 | -8.984% |
| Cc1csc2c(=O)n(CCN3CCC(c4ccccc4)CC3)cnc12 | 21.54% |
| COCc1nc2cc(NCc3ccncc3)ccc2o1 | 5.074% |
| Cc1cc(C)nc(N2CCCC(c3cccc(-n4ccnc4)n3)C2)n1 (configuration not stated) | 122.3% |
| Cc1cccc(S(=O)(=O)NC2CCN(CC(F)(F)F)C2)c1 (configuration not stated) | -3.118% |

| SMILES | Percent Effect |
| --- | --- |
| CCN1CCC2(C=C(C(=O)N(C)C)c3ccccc32)CC1.O=C(O)C(F)(F)F | 130.6% |
| O=C(NC1CCCC1)N1CC[C@H]2[C@H]1CCN2c1nncs1.O=C(O)C(F)(F)F | 1.453% |
| Cc1ccc(C(=O)N2CC[C@@H]3[C@H]2CCC(=O)N3CCN(C)C)cn1.O=C(O)C(F)(F)F.O=C(O)C(F)(F)F | 19.11% |
| O=C(c1cccnc1)N1CCCC1c1nc(O)cc(-c2ccccn2)n1 (configuration not stated) | 120.2% |
| O=C(c1cccc(F)c1)N1C[C@H]2CCCC(OCc3cccnc3)[C@H]2C1 (some centres not stated) | 7.164% |
| O=C(O)C1(O)CCN(c2ccc3cccc(Cl)c3n2)CC1 | 102.6% |
| CCCN1CC2(CCN(C)CC2)CC1C(=O)NCCn1cc(C)cn1 (configuration not stated) | 2.434% |
| CCN(CC)C(=O)[C@@H]1C[C@H](NC(=O)c2cccn2C(C)C)CN1C | 0.9655% |
| O=C(C1CCCS1)N1CCOc2cccc(F)c21 (configuration not stated) | -0.5094% |
| c1ccc(COCC2CNCc3nccn3C2)nc1 (configuration not stated) | -7.438% |
| COc1cccc(-c2cnc3n2CCC32CCN(C(C)=O)CC2)c1 | 0.6434% |
| CC(=O)Nc1ccc(CN(C)Cc2snnc2C)cc1 | 104.3% |
| CCc1[nH]ncc1C(=O)N1CCN(c2nc(C)cc(OC)n2)CC1 | -4.996% |
| Cc1cnc(N2CC[C@@H](N3CCOCC3)[C@@H]2Cc2ccncc2)nc1.O=C(O)C(F)(F)F.O=C(O)C(F)(F)F | -9.199% |
| Cc1c(C(C)NCc2cnn(C)c2)cnn1-c1ccccc1 (configuration not stated) | 2.501% |
| Cc1ccc(CN2CCC3(CC2)OC(C(=O)N(C)C)c2ccccc23)o1.O=C(O)C(F)(F)F (configuration not stated) | 8.053% |
| CC(OCC1CC1)C(=O)NCc1ccc(Cn2ccnc2)cc1 (configuration not stated) | -1.593% |
| COc1ncccc1C(Cc1ccsc1)NC(=O)Cn1cccnc1=O (configuration not stated) | 115.2% |
| CN(Cc1n[nH]c(=O)n1Cc1ccccc1F)S(C)(=O)=O | -17.4% |
| CC(NC(=O)NC1CCN(Cc2ccncc2)CC1)c1ccccc1F (configuration not stated) | -8.351% |
| CCc1cccc(N2CCC(NC(=O)c3cc[nH]n3)CC2)c1 | 15.39% |
| O=C(NCCc1ccccc1)N1CCCCC1C1OCCO1 (configuration not stated) | 1.192% |
| COC(=O)CCC(=O)N1CCCC2(CCCN2Cc2cccc(F)c2)C1.O=C(O)C(F)(F)F (configuration not stated) | 107.2% |
